Inconclusive results are not listed. The source made the active and inactive calls. Calls come from the whole dose curve; as a rule, active = well fitted curve in the direction sought with a large enough effect; inconclusive = small, poorly fitted or top-dose-only effect, or another doubt; inactive = no such curve, though single readings can be large; an effect the other way counts as inactive or inconclusive.

One test can be described thus: Cellular Toxicity (caspase-3) N2a (AID 665).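 Note: compound exposure lasted 16 h at 37 °C before readout.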 The settings on record: N2a cells, luminescence, normalized: DMSO 0%, 10 µM staurosporine 100%; series mostly up to 92.2 µM; caspase-3 activation: at the top concentration. The procedure, abridged: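 Mouse N2a neuroblastoma cells (1500/well) were treated with compounds for 16 h at 37 °C, then caspase-3/7 activity was read by Caspase-Glo luminescence after 1 h at room temperature. Data were normalized to DMSO and 10 uM staurosporine; AC50 from Hill fits.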
For the compound `Oc1cccc(Cl)c1Cl`, the “caspase-3 activation” value was 0.185% (inactive).

In the case of `CCC/C=N/O`, the “caspase-3 activation” value is -2.73% (inactive).

Regarding `Nc1cccc2ccccc12`, the “caspase-3 activation” value was -5.68% (inactive).

With `Cc1cnc[nH]1`, the “caspase-3 activation” value was -2.21% (inactive).

As for `CN(C)N=O`, the “caspase-3 activation” value is 3.25% (inactive).

Take `COc1c(C(C)(C)C)cc([N+](=O)[O-])c(C)c1[N+](=O)[O-]`: the “caspase-3 activation” value is 1.9% (inactive).

Turning to `C=C(Cl)CCl`, the “caspase-3 activation” value was -0.0662% (inactive).

Turning to `ClCCOCOCCCl`, the “caspase-3 activation” value is -1.96% (inactive).

As to `CC12CC1(C)C(=O)N(c1cc(Cl)cc(Cl)c1)C2=O` (stereo not given), the “caspase-3 activation” value is 1.67% (inactive).

As to `CC(C)(Cl)[N+](=O)[O-]`, the “caspase-3 activation” value was 1.53% (inactive).

In the case of `Cl/C=C/Cl`, the “caspase-3 activation” value was 1.53% (inactive).

For `O=C(O)c1cccc(Cl)c1`, the “caspase-3 activation” value is -5.38% (inactive).

Turning to `Brc1cccc(-c2ccccc2)c1`, the “caspase-3 activation” value was 0.107% (inactive).

With `Oc1c(Cl)cccc1Cl`, the “caspase-3 activation” value is -0.569% (inactive).

As for `ClCCOCCCl`, the “caspase-3 activation” value is -0.306% (inactive).

For `CCNCC`, the “caspase-3 activation” value was -1.31% (inactive).

`CC(C)C#N`: the “caspase-3 activation” value is -1.59% (inactive).

On to `Cl/C=C\Cl`, for which the “caspase-3 activation” value was -6.46% (inactive).

`c1ccc2c(c1)CCNC2`: the “caspase-3 activation” value is -1.49% (inactive).

Consider `CCBr`, for which the “caspase-3 activation” value was -1.05% (inactive).

`O=[N+]([O-])c1ccc(Cl)c(Cl)c1Cl`: the “caspase-3 activation” value was -3.12% (inactive).

Consider `N#CCCC#N`, for which the “caspase-3 activation” value was -0.692% (inactive).

Consider `OCCBr`, for which the “caspase-3 activation” value is -0.668% (inactive).

In the case of `C=CC(=O)OCCN(C)C`, the “caspase-3 activation” value was -2.11% (inactive).

`CC(C)(C)C(O)(CCc1ccc(Cl)cc1)Cn1cncn1` (stereo not given): the “caspase-3 activation” value is -1.82% (inactive).

Consider `N#CCCCCC#N`, for which the “caspase-3 activation” value was 0.853% (inactive).

Regarding `CN=C=O`, the “caspase-3 activation” value is -2.81% (inactive).

With `c1ccc(C2CO2)cc1` (stereo not given), the “caspase-3 activation” value is -1.36% (inactive).

As for `CCCCCC[N+](=O)[O-]`, the “caspase-3 activation” value was -2.68% (inactive).

Take `COc1ccc(C=O)cc1`: the “caspase-3 activation” value was -0.406% (inactive).

For the compound `Nc1ccc(Cl)c(Cl)c1`, the “caspase-3 activation” value was -1.26% (inactive).

Consider `CC(=O)[O-].CC(=O)[O-].CC(=O)[O-].[Cr+3]`, for which the “caspase-3 activation” value is -1.73% (inactive).

Take `CC(C#N)CCC#N` (stereo not given): the “caspase-3 activation” value was 1.09% (inactive).

Another test in a line: Cellular Toxicity (caspase-3) NIH 3T3 (AID 666).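 Note: caspase signal read after 16 h compound exposure; 0% = DMSO basal and 100% = 100 µM tamoxifen stimulation.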 As to conditions: NIH 3T3 caspase-3 activation, apoptosis/toxicity; series mostly up to 92.2 µM; caspase-3 activation: at the top concentration. Put shortly:
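Mouse NIH 3T3 fibroblasts (1000 cells/well) were treated with compound for 16 hr at 37°C in complete medium; caspase-3/7 activity was read by Caspase-Glo luminescence. Normalized to DMSO and 100 uM tamoxifen; AC50 from Hill fits.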
With `Oc1cccc(Cl)c1Cl`, the “caspase-3 activation” value was -2.39% (inactive).

`CCC/C=N/O`: the “caspase-3 activation” value was -2.2% (inactive).

`Nc1cccc2ccccc12`: the “caspase-3 activation” value was 3.04% (inactive).

Take `Cc1cnc[nH]1`: the “caspase-3 activation” value was -2.13% (inactive).

On to `CN(C)N=O`, for which the “caspase-3 activation” value was -0.49% (inactive).

Regarding `COc1c(C(C)(C)C)cc([N+](=O)[O-])c(C)c1[N+](=O)[O-]`, the “caspase-3 activation” value is 0.173% (inactive).

For the compound `C=C(Cl)CCl`, the “caspase-3 activation” value was 0.439% (inactive).

As to `ClCCOCOCCCl`, the “caspase-3 activation” value was -1.71% (inactive).

As to `CC12CC1(C)C(=O)N(c1cc(Cl)cc(Cl)c1)C2=O` (stereo not given), the “caspase-3 activation” value was -10.2% (inactive).

`CC(C)(Cl)[N+](=O)[O-]`: the “caspase-3 activation” value was -2.38% (inactive).

As for `Cl/C=C/Cl`, the “caspase-3 activation” value was 3.51% (inactive).

For the compound `CCCCOCC1CO1` (stereo not given), the “caspase-3 activation” value is -0.668% (inactive).

Take `O=C(O)c1cccc(Cl)c1`: the “caspase-3 activation” value is -8.76% (inactive).

Consider `C1CC2OC2CC1C1CO1` (stereo not given), for which the “caspase-3 activation” value is -3.07% (inactive).

`Brc1cccc(-c2ccccc2)c1`: the “caspase-3 activation” value is 0.236% (inactive).

Regarding `Oc1c(Cl)cccc1Cl`, the “caspase-3 activation” value is -0.0821% (inactive).

For the compound `ClCCOCCCl`, the “caspase-3 activation” value was -3.21% (inactive).

`CCNCC`: the “caspase-3 activation” value was -5.79% (inactive).

With `CC(C)C#N`, the “caspase-3 activation” value is 3.98% (inactive).

On to `Cl/C=C\Cl`, for which the “caspase-3 activation” value was -6.5% (inactive).

For `c1ccc2c(c1)CCNC2`, the “caspase-3 activation” value is -4.93% (inactive).

For the compound `CCBr`, the “caspase-3 activation” value was -0.00907% (inactive).

For `O=[N+]([O-])c1ccc(Cl)c(Cl)c1Cl`, the “caspase-3 activation” value is 16.1% (inactive).

Regarding `N#CCCC#N`, the “caspase-3 activation” value is -2.89% (inactive).

`Cc1ccccc1[N+](=O)[O-]`: the “caspase-3 activation” value is 2.03% (inactive).

With `OCCBr`, the “caspase-3 activation” value is -4.22% (inactive).

Regarding `C=CC(=O)OCCN(C)C`, the “caspase-3 activation” value was -0.12% (inactive).

Regarding `CC(C)(C)C(O)(CCc1ccc(Cl)cc1)Cn1cncn1` (stereo not given), the “caspase-3 activation” value was 1.74% (inactive).

`N#CCCCCC#N`: the “caspase-3 activation” value was -0.569% (inactive).

Turning to `CN=C=O`, the “caspase-3 activation” value was 4.3% (inactive).

For the compound `c1ccc(C2CO2)cc1` (stereo not given), the “caspase-3 activation” value was -1.57% (inactive).

Turning to `CCCCCC[N+](=O)[O-]`, the “caspase-3 activation” value was -3.04% (inactive).

As to `OCC(Cl)CCl` (stereo not given), the “caspase-3 activation” value was 3.13% (inactive).

For `COc1ccc(C=O)cc1`, the “caspase-3 activation” value was -0.333% (inactive).

On to `Nc1ccc(Cl)c(Cl)c1`, for which the “caspase-3 activation” value was -0.223% (inactive).

Consider `CC(=O)[O-].CC(=O)[O-].CC(=O)[O-].[Cr+3]`, for which the “caspase-3 activation” value is -6.71% (inactive).

For the compound `CC(=O)CCC(C)=O`, the “caspase-3 activation” value is -3.45% (inactive).
